Experimental findings from PubChem BioAssay (NCI) are described below.

About 83,000 compounds went through this panel and 20% of them were active in at least one assay; those are over-represented in the sample as a whole.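 For each line, cells grew in 96-well plates with the test compound present at a single concentration for 48 hours.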 Values without a mark were called inactive. The source made the active and inactive calls. The calls were made as follows: active = growth percent below 10; inactive = the rest.

Test systems include T-47D breast; BT-549 breast; MDA-MB-435 melanoma; SW-620 colon; MCF7 breast; HCT-116 colon; HCC-2998 colon; KM12 colon; MDA-MB-468 breast.
Common to all, as to test: NCI-60 one-dose screen, 48 h (100 = growth as untreated, 0 = no growth, -100 = all killed)
Common to all, as to conditions: 10 µM

Consider `O=C(CS(=O)(=O)c1oc(-c2ccc(Cl)cc2)nc1S(=O)(=O)c1ccc(Cl)cc1)N1CCOCC1`, for which the growth in the test with T-47D breast is -50.2% (active); with BT-549 breast, 52.4%; with MDA-MB-435 melanoma it was 47%; with SW-620 colon, -18.3% (active); in the test on MCF7 breast, 11.3%; in the test on HCT-116 colon, 4.36% (active). For the same compound, the growth is 51% with HCC-2998 colon, 55.8% in the test on KM12 colon and -4.97% (active) in the test on MDA-MB-468 breast.

Take `O=C1N/C(=N\c2nccs2)S/C1=C\c1cccs1`: the growth was 22.5% in the test on T-47D breast; 44.2% in the test with BT-549 breast; 41.9% in the test on MDA-MB-435 melanoma; 30% with SW-620 colon; 15.4% with MCF7 breast; 15.5% in the test on HCT-116 colon. For the same compound, the growth in the test with HCC-2998 colon was 40.8%; in the test on KM12 colon it was 28.1%; in the test on MDA-MB-468 breast it was 10.4%.

Consider `CCOC(=O)C1=C(N)N(c2ccc(C)cc2)C2=C(C(=O)CC(C)(C)C2)C1c1ccccc1OC` (stereo unspecified), for which the growth in the test with T-47D breast was 97.8%; in the test on BT-549 breast it was 95.7%; in the test on MDA-MB-435 melanoma it was 111%; with SW-620 colon, 105%; with MCF7 breast, 93.5%; in the test with HCT-116 colon, 103%. Besides, the values for the growth in the test on HCC-2998 colon, in the test on KM12 colon and in the test with MDA-MB-468 breast were 106%, 108% and 101%, respectively.

Regarding `COc1ccc2[nH]c(O)c(N=NC(=O)COc3ccc(NC(=O)Nc4ccc(Cl)c(Cl)c4)cc3)c2c1`, the growth was -72.1% (active) in the test with T-47D breast; -20.6% (active) with BT-549 breast; -88.8% (active) in the test on MDA-MB-435 melanoma; 3.28% (active) with SW-620 colon; -26% (active) with MCF7 breast; -42% (active) in the test on HCT-116 colon. The growth was -67.4% (active) with HCC-2998 colon, -31% (active) with KM12 colon and -57.8% (active) in the test with MDA-MB-468 breast.

In the case of `COc1ccc2c3nc4cc(C)c(C)cc4nc3n(CCN(C)C)c2c1`, the growth is -12.2% (active) in the test on T-47D breast; 39.4% in the test on BT-549 breast; -76.1% (active) with MDA-MB-435 melanoma; -51.6% (active) in the test with SW-620 colon; -16.6% (active) with MCF7 breast; -61.1% (active) in the test on HCT-116 colon. Besides, the results for the growth in the test with HCC-2998 colon, with KM12 colon and in the test on MDA-MB-468 breast were -56.1% (active), -18% (active) and -10.9% (active), respectively.

Take `N#Cc1c(-c2ccc(Cl)cc2)cc(-c2ccccc2)nc1OCc1ccccc1`: the growth was 52.3% in the test on T-47D breast; 83.4% with BT-549 breast; 96.1% in the test on MDA-MB-435 melanoma; 84% with SW-620 colon; 53.8% in the test on MCF7 breast; 53.7% in the test on HCT-116 colon. The figures for the growth in the test with HCC-2998 colon, in the test with KM12 colon and in the test on MDA-MB-468 breast were 95%, 82.6% and 65.4%, respectively.

Take `COC(=O)C(Cc1ccc(O)c(O)c1)NC(=O)C(CSC/C=C(\C)CCCC(C)CCCC(C)CCCC(C)C)NC(C)=O` (stereo unspecified): the growth with T-47D breast was -0.796% (active); in the test with BT-549 breast, 23.3%; in the test on MDA-MB-435 melanoma it was 30%; in the test with SW-620 colon it was 19.8%; in the test with MCF7 breast, 24.4%; in the test with HCT-116 colon, 21.2%. Also, the growth is 19.3% with HCC-2998 colon, 16.4% in the test on KM12 colon and 6.4% (active) in the test on MDA-MB-468 breast.

For `CC[C@]12C=CCN3CC[C@@]4(c5cc(C#CCNc6ccc(C)c(Nc7nccc(-c8cccnc8)n7)c6)c(OC)cc5N(C)[C@H]4[C@@](O)(C(=O)OC)[C@@H]1OC(C)=O)C32` (stereo partly specified), the growth with T-47D breast was 45.5%; in the test on BT-549 breast, -3.24% (active); in the test with MDA-MB-435 melanoma, 34%; with SW-620 colon, 50%; in the test with MCF7 breast, 21.7%; in the test with HCT-116 colon, 27.2%. Besides, the growth is 41.2% in the test with HCC-2998 colon, 44.9% with KM12 colon and 1.75% (active) with MDA-MB-468 breast.

For `CC1CC(c2ccc(N(C)C)cc2)=NN1c1nc(O)c(C2=c3cc(Br)ccc3=NC2=O)s1` (stereo unspecified), the growth was 66.7% with T-47D breast; 85% in the test on BT-549 breast; 102% in the test on MDA-MB-435 melanoma; 78.9% in the test on SW-620 colon; 78.6% in the test with MCF7 breast; 66.8% in the test with HCT-116 colon. The growth in the test on HCC-2998 colon was 32.1%; with KM12 colon, 73.2%; in the test on MDA-MB-468 breast, 54.2%.

For the compound `COc1cc(/C=C/C(=O)c2ccc(NC(=O)CSc3nnc(-c4c[nH]c5ccccc45)n3-c3ccccc3)cc2)cc(OC)c1OC`, the growth in the test with T-47D breast was 69.6%; in the test with BT-549 breast, 54.9%; in the test on MDA-MB-435 melanoma, 34.1%; in the test with SW-620 colon, 25.4%; in the test on MCF7 breast, 10%; in the test with HCT-116 colon it was -30.2% (active). The growth is 23.8% in the test on HCC-2998 colon, 48.8% with KM12 colon and 37% in the test on MDA-MB-468 breast.

`COc1ccc(/C=C/C(=O)c2ccc(N3CCN(C)CC3)cc2)c(C(F)(F)F)c1`: the growth was 39.7% in the test on T-47D breast; 40.7% with BT-549 breast; -54.9% (active) in the test on MDA-MB-435 melanoma; -80% (active) with SW-620 colon; -54.1% (active) in the test on MCF7 breast; 11.4% in the test with HCT-116 colon. The figures for the growth in the test on HCC-2998 colon, with KM12 colon and with MDA-MB-468 breast were -49.4% (active), 8.95% (active) and -10.7% (active), respectively.

In the case of `Nc1n[nH]c2cccc(C#Cc3cccc(NC(=O)Nc4cc(C(F)(F)F)cc(C(F)(F)F)c4)c3)c12`, the growth is -11.3% (active) in the test with T-47D breast; -66.8% (active) in the test on BT-549 breast; -76.7% (active) in the test on MDA-MB-435 melanoma; -75.7% (active) in the test on SW-620 colon; -37.2% (active) with MCF7 breast; 2.34% (active) in the test with HCT-116 colon. Moreover, the growth in the test with HCC-2998 colon was -95.3% (active); with KM12 colon, -61.5% (active); in the test on MDA-MB-468 breast it was -59.7% (active).

Take `O=C1c2ccccc2C(=O)c2c1c(C(=O)c1ccc(Cl)cc1)n1c2ccc2c3ccccc3ccc21`: the growth in the test with T-47D breast was 104%; with BT-549 breast it was 119%; with MDA-MB-435 melanoma it was 114%; in the test on SW-620 colon it was 101%; with MCF7 breast, 93%; with HCT-116 colon, 104%. The growth with HCC-2998 colon is 116%; with KM12 colon, 103%; with MDA-MB-468 breast, 112%.

For `O=C(Nc1ccccc1)Nc1nc2ccccc2s1`, the growth was 25.5% in the test with T-47D breast; 89.6% in the test with BT-549 breast; 97.2% in the test with MDA-MB-435 melanoma; 111% in the test with SW-620 colon; 21.4% with MCF7 breast; 85.9% in the test on HCT-116 colon. In addition, the growth with HCC-2998 colon was 85%; in the test with KM12 colon, 90.1%; in the test with MDA-MB-468 breast it was -1.66% (active).

Turning to `COc1ccc2[nH]c(O)c(N=NC(=O)c3cc(-c4ccc(C)cc4)nc4ccccc34)c2c1`, the growth in the test on T-47D breast is 69%; in the test on BT-549 breast it was 139%; in the test with MDA-MB-435 melanoma it was 95.4%; in the test on SW-620 colon, 107%; in the test on MCF7 breast, 61%; with HCT-116 colon, 78.1%. Moreover, the growth in the test with HCC-2998 colon is 115%; with KM12 colon it was 95.1%; in the test on MDA-MB-468 breast it was 76.2%.

For the compound `O=C(Nc1nc2ccccc2s1)c1ccc(Br)cc1`, the growth with T-47D breast was 44.1%; with BT-549 breast, 90.3%; with MDA-MB-435 melanoma, 88.8%; in the test on SW-620 colon, 95%; with MCF7 breast it was 41.6%; with HCT-116 colon it was 86.2%. Moreover, the growth with HCC-2998 colon is 78.3%; with KM12 colon, 72.4%; in the test with MDA-MB-468 breast, 37.9%.

Turning to `COc1cccc(/C=C2\N=C(C)N(CCc3ccc(S(N)(=O)=O)cc3)C2=O)c1`, the growth in the test with T-47D breast is 97.3%; in the test on BT-549 breast, 100%; in the test with MDA-MB-435 melanoma it was 114%; in the test with SW-620 colon, 105%; in the test with MCF7 breast, 95.2%; in the test on HCT-116 colon, 97.8%. Also, the growth in the test on HCC-2998 colon was 117%; in the test with KM12 colon it was 104%; with MDA-MB-468 breast, 113%.

Regarding `C/C(=N\NC(N)=S)c1ccc(Nc2nc(SC(C)C)nc(-c3ccccc3)c2C#N)cc1`, the growth is 57.3% with T-47D breast; 28.5% in the test on BT-549 breast; 82.6% in the test with MDA-MB-435 melanoma; 85.8% with SW-620 colon; 64.2% with MCF7 breast; 57.5% in the test on HCT-116 colon. Further, the growth was 59.2% in the test on HCC-2998 colon, 75.7% with KM12 colon and 28.2% in the test on MDA-MB-468 breast.

Take `CN1CCN(c2ccc(C(=O)/C=C/c3ccc(C#N)cc3)cc2)CC1`: the growth was 87.4% with T-47D breast; 91.1% in the test on BT-549 breast; 28.1% in the test with MDA-MB-435 melanoma; 35.5% in the test on SW-620 colon; 6.57% (active) with MCF7 breast; 18% in the test on HCT-116 colon. In addition, the growth in the test on HCC-2998 colon was 47%; with KM12 colon, 46.8%; in the test on MDA-MB-468 breast, 26.5%.
